The record followed here is PubChem BioAssay (Tox21).

The nature of assay [1]: A CellTox Green Cytotoxicity Assay to monitor cytotoxicity in HEK293 cells - 8 hour (AID 1224884). Note: nearly all actives have a fitted effect of over 35% in size. In outline: (§1)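 Tox21 screen in HEK293: membrane-impermeant cyanine dye fluoresces on binding dead-cell DNA; compound pinned 5 h post-seeding, plates held at 37 C, signal read repeatedly through 40 h.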
A short description of assay [2]: qHTS RealTime-Glo MT Cell Viability Assay in HepG2 cells - 16 hour (AID 1224885). Note: nearly all actives have a fitted effect of over 50% in size. In outline: (§2)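 Tox21 10K library screened in qHTS format on HepG2 cells carrying RealTime-Glo reagents. Compounds were added after a 5 h preincubation, and the luminescent signal from continuous culture was measured repeatedly during 40 h treatment.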
For orientation: Quantitative high-throughput screening tests each substance at several concentrations.

Assay [3] in a line: qHTS RealTime-Glo MT Cell Viability Assay in HEK293 cells - 24 hour (AID 1224886). Note: top concentration of the series differs between compounds; nearly all actives have a fitted effect of over 50% in size. Summed up:
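Luminescence generated by NanoLuc from substrate produced by living HEK293 cells served as the viability signal. Each value reflects the reading at its stated time point during continuous 40 h compound exposure at 37 C.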

Assay [4] is described as follows: qHTS RealTime-Glo MT Cell Viability Assay in HEK293 cells - 8 hour (AID 1224887). Note: top concentration of the series differs between compounds; nearly all actives have a fitted effect of over 50% in size. Summed up: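 HEK293 + NanoLuc + prosubstrate, 600 cells/well; 5 h, 37 C/5% CO2; compound 23 nL in DMSO by pintool; 37 C; luminescence read at 0, 8, 16, 24, 32 and 40 h time points.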
Assay [5] can be described thus: A CellTox Green Cytotoxicity Assay to monitor cytotoxicity in HEK293 cells - 16 hour (AID 1224888). Note: nearly all actives have a fitted effect of over 35% in size. In outline: as §1
The nature of assay [6]: qHTS RealTime-Glo MT Cell Viability Assay in HepG2 cells - 0 hour (AID 1224889). Note: nearly all actives have a fitted effect of over 50% in size. In outline: as §2
Assay [7] can be described thus: A CellTox Green Cytotoxicity Assay to monitor cytotoxicity in HepG2 cells - 8 hour (AID 1224890). Note: nearly all actives have a fitted effect of over 45% in size. In outline:
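Measurements at 0, 8, 16, 24, 32 and 40 h of treatment captured CellTox Green fluorescence in HepG2 cells that had been co-plated with reagent and preincubated 5 h at 37 C/5% CO2.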

Assay [8] is described as follows: qHTS assay to identify small molecule antagonists of the estrogen receptor alpha (ER-alpha) signaling pathway using the BG1 cell line in the presence of 0.1 nM 17-beta-estradiol - cell viability counter screen (AID 1259241). Note: nearly all actives have a fitted effect of over 40% in size. In outline:
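Estradiol-stimulated (0.1 nM) VM7Luc4E2 cells exposed to compounds 22 hr; viability measured by fluorescence of cleaved CellTiter-Fluor substrate after 30 min.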

Assay [9] in a line: qHTS assay to identify small molecule antagonists of the androgen receptor (AR) signaling pathway using the MDA cell line in the presence of 0.5 nM R1881 - cell viability counter screen (AID 1259242). Note: nearly all actives have a fitted effect of over 45% in size. In outline:
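Concentration-response screen of compounds for toxicity in MDA-kb2 reporter cells: 16 hr at 37C with 0.5 nM R1881, endpoint live-cell protease fluorescence measured in the reporter wells.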

In assay [10] the target is Androgen receptor (Homo sapiens) (UniProt P10275). Kind of assay: qHTS assay to identify small molecule antagonists of the androgen receptor (AR) signaling pathway using the MDA cell line in the presence of 0.5 nM R1881 (AID 1259243). Note: nearly all actives have a fitted effect of over 50% in size. In outline: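 With R1881 held at 0.5 nM (final), compound effects on MMTV-luciferase expression in MDA-kb2 cells were scored by luminescence after a 16 hr, 37C incubation.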
Androgen receptor (Homo sapiens), sequence (P10275 whole entry, looked up): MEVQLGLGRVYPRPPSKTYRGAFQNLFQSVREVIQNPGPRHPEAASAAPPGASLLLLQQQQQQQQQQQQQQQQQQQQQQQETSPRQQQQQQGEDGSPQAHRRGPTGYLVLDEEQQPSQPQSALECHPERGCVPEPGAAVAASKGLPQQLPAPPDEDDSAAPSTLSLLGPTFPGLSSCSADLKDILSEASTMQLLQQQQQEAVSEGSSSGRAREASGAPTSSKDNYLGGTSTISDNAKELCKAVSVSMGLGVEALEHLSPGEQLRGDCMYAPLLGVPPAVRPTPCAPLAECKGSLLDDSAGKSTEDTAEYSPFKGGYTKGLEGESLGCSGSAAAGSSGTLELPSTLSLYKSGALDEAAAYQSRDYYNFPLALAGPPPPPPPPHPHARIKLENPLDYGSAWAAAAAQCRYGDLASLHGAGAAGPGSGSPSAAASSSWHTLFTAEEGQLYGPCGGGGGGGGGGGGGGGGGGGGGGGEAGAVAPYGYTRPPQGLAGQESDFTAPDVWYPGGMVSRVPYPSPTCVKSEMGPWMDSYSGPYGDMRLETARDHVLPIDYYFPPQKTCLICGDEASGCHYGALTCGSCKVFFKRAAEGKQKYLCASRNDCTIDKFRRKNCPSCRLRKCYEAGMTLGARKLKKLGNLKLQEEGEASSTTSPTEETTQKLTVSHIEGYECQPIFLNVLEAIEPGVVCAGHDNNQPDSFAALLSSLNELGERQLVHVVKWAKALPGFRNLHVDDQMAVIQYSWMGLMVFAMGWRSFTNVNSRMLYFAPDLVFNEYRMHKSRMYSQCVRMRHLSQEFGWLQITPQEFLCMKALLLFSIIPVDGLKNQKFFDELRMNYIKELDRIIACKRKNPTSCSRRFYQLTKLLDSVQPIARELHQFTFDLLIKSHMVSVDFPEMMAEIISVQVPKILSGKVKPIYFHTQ

The target in assay [11] is Estrogen receptor (Homo sapiens) (UniProt P03372). Kind of assay: qHTS assay to identify small molecule antagonists of the estrogen receptor alpha (ER-alpha) signaling pathway using the BG1 cell line in the presence of 0.1 nM 17-beta-estradiol (AID 1259244). Note: nearly all actives have a fitted effect of over 50% in size. Summed up: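 Compounds were tested against 0.1 nM (final) 17beta-estradiol in VM7Luc4E2 cells, which express full-length ER-alpha and an ERE-luciferase reporter; luminescence was recorded following 22 h exposure.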
Estrogen receptor (Homo sapiens), sequence (P03372 whole entry, looked up): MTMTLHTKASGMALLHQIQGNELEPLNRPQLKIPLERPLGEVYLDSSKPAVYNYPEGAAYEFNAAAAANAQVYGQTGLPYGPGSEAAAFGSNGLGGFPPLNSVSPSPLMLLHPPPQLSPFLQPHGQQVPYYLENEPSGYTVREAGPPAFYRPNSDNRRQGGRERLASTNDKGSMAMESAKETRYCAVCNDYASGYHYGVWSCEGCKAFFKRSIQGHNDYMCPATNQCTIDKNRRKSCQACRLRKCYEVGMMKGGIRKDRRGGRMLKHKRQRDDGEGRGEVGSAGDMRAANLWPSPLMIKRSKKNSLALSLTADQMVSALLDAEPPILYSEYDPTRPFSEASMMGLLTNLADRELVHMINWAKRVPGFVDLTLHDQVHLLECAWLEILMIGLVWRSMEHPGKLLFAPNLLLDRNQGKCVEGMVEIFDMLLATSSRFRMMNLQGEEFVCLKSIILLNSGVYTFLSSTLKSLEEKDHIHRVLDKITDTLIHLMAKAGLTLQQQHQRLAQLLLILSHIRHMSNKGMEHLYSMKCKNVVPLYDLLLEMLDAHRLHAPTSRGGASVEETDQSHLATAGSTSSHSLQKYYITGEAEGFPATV

The nature of assay [12]: qHTS assay to identify small molecule phospholipidosis (PLD) inducers (AID 1259344; active = well fitted curve in the direction sought with a large enough effect; an effect the other way counts as inactive or inconclusive). In outline:
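Accumulated phospholipid, stained red by LipidTOX during 24 h compound treatment of HepG2 cells at 37 C, is quantified from images as pit number and intensity, normalised per cell using Hoechst-stained nuclei.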

Assay [13] is described as follows: qHTS assay to identify small molecule HDAC inhibitors (AID 1259364). For activity change, negative = inhibition: top concentration of the series differs between compounds. Note: potency is the fitted concentration of half-maximal effect.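 Note: wild-type HCT-116 cells with endogenous class I/II HDAC activity; nearly all actives have a fitted effect of over 45% in size.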 Summed up: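 Screening used wild-type human colon HCT-116 cells incubated overnight, dosed with compounds for 2 hours, and assayed with a homogeneous luminogenic HDAC I/II reagent for 30 minutes at room temperature.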
Assay [14] in a line: qHTS assay to identify small molecule agonists of the sonic hedgehog signaling (Shh) pathway - cell viability counter screen (AID 1259366). Note: nearly all actives have a fitted effect of over 50% in size. In outline: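 Same-well cytotoxicity read. Gli1-Luc reporter 3T3 cells; compounds 24hr, 37C/5% CO2; CellTiter-Fluor fluorescence.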
The nature of assay [15]: qHTS assay to identify small molecule antagonists of the sonic hedgehog signaling (Shh) pathway - cell viability counter screen (AID 1259367). Note: nearly all actives have a fitted effect of over 55% in size. Summed up: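 CellTiter-Fluor signal in conditioned medium-stimulated 3T3 Gli1-Luc cells, 23 hr compound exposure, 37C.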
Assay [16] can be described thus: qHTS assay to identify small molecule agonists of the sonic hedgehog signaling (Shh) pathway (AID 1259368; calls by dose curve; note: nearly all actives have a fitted effect of over 15% in size; note: potency is the fitted concentration of half-maximal effect;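 for activity change: NIH/3T3-derived 3T3Gli1-Luc cells carrying a stable Gli1-driven firefly luciferase reporter; series mostly up to about 92 µM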). In outline: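 Hedgehog pathway agonism scored by increased firefly luciferase luminescence in 3T3Gli1-Luc cells treated 24 hr at 37 C; detection used a 30 min room-temperature reagent incubation.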
Assay [17] in a line: qHTS assay to identify small molecule antagonists of the sonic hedgehog signaling (Shh) pathway (AID 1259369; calls by dose curve; note: nearly all actives have a fitted effect of over 45% in size). In outline:
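NIH/3T3 stable Gli1-Luc clone, 2,000 cells/well, 4hr settle; cpd + conditioned medium 24hr; Luc reagent 30min RT; luminescence.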

Assay [18] can be described thus: qHTS assay to identify small molecule HDAC inhibitors - cell viability counter screen (AID 1259365). Summed up: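 After overnight seeding at 1,500 cells per well, wild-type HCT-116 cultures took up compounds in DMSO for 2hr at 37 C. Viable cell content came from luminescence with CellTiter-Glo.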
Assay [19] addresses Estrogen receptor beta (Homo sapiens) (UniProt Q92731). Kind of assay: qHTS assay to identify small molecule agonists of the estrogen receptor beta (ER-beta) signaling pathway (AID 1259377; active = well fitted activation curve with a large enough effect in the signal ratio in the repeat runs, not every such curve was filed as active; the % refers to the signal ratio). In outline:
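Read-out: beta-lactamase FRET fluorescence. Cell line: ER-beta-UAS-bla HEK293T in 2% charcoal-stripped FBS. Exposure: 16 hr at 37C. Substrate step: 2 h at room temperature.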

For assay [20] the target is unchanged. Kind of assay: qHTS assay to identify small molecule antagonists of the estrogen receptor beta (ER-beta) signaling pathway (AID 1259378; active = well fitted inhibition curve with a large enough effect in the signal ratio in the repeat runs, not every such curve was filed as active; the % refers to the signal ratio). In outline: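 Antagonist mode: compounds added to beta-lactamase reporter HEK293T ER-beta-UAS cells stimulated with E2 (1nM final), 16 hr at 37C. LiveBLAzer B/G FRET substrate, 2 hours room temperature, fluorescence read-out.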

A number with no mark means an inactive call. Inconclusive results are not listed. Activity calls are given as the source filed them. Unless noted, calls come from the whole dose curve; as a rule, active = well fitted curve in the direction sought with a large enough effect in the repeat runs; inconclusive = weak or mixed curves; inactive = no such curve, though single readings can be large; an effect the other way counts as inactive or inconclusive.
% is set by controls: 0 for no effect and ±100 for the full control effect.

Estrogen receptor beta (Homo sapiens), sequence (Q92731 whole entry, looked up): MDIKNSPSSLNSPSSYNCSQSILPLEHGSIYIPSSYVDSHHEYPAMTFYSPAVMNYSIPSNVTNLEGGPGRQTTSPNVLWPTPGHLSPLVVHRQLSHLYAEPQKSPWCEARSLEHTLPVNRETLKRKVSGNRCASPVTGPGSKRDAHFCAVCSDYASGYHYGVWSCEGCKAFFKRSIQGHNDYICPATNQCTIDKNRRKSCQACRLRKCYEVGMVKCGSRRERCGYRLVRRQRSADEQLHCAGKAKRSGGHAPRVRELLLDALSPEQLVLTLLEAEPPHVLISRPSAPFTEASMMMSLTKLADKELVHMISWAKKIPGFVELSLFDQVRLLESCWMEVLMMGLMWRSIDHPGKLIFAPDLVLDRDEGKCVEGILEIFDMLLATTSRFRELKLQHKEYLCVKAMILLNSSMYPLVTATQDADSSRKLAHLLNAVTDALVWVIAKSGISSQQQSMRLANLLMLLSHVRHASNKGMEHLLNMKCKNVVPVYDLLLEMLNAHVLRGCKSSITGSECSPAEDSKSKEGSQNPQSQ

In the case of `O=C(O)C[C@H](O)C[C@H](O)/C=C/c1c(C2CC2)nc2ccccc2c1-c1ccc(F)cc1`, the values for the cytotoxicity increase in assay [1] and in assay [7] were -1.19% [at 15.8 µM] and -9.83% [at 15.8 µM], respectively. The activity change, negative = cytotoxic in assay [2] is 0.557% [at 15.8 µM]. Besides, the activity change, negative = cytotoxicity in assay [3] is -0.416% [at 15.8 µM]; in [4] it was 5.42% [at 15.8 µM]; in [6], -0.353% [at 15.8 µM]; in [8] it was 6.55% [at 19 µM]. The activity change was 2.31% [at 15.8 µM, hits give high values] in [5] and -2.24% [at 18.9 µM, hits give high values] in assay [16]. Moreover, the figures for the viability change, negative = cytotoxic in [9], in assay [14] and in [15] were -6.18% [at 19 µM], -7.99% [at 19 µM] and -0.451% [at 19 µM], respectively. For the same compound, the activity, negative = inhibition in [10] is 31.2% [at 19 µM]. The activity change, negative = inhibition in [11] is 17.2% [at 19 µM]; in [13] it was -0.0181% [at 19 µM]; in assay [17], -28% [at 19 µM]. For the same compound, in [12], the Potency entry is “inactive”.

As for `Cc1ccc2nc(-c3ccc(N)cc3)sc2c1S(=O)(=O)O`, the Potency entry in assay [1], in [2], in [3], in assay [4], in [5] and in assay [6] was “inactive” in each case. For the same compound, the Potency entry in [7], in assay [8], in assay [9], in assay [10], in assay [11] and in [18] was “inactive” each time. In addition, the Potency result in assay [14], in assay [15] and in [17] was “inactive” each time. In addition, the Potency in [13] is 3800 nM (active); in [16], 1900 nM (active).

Turning to `Nc1c(Br)cc([N+](=O)[O-])cc1Br`, the Potency result in assay [1], in assay [2], in [3], in assay [4], in assay [5] and in assay [6] was “inactive” throughout. Also, the Potency entry in [7], in assay [8], in [9], in [11], in assay [13] and in assay [18] was “inactive” throughout. Further, the Potency result in assay [14], in assay [15], in assay [16], in assay [17] and in assay [20] was “inactive” each time. Besides, the outcome in assay [19] was inactive.

Consider `ClC(c1ccccc1)(c1ccccc1)c1ccccc1`, for which the Potency result in assay [1], in assay [2], in assay [3], in assay [4], in assay [5] and in assay [6] was “inactive” each time. Besides, the Potency result in assay [7], in assay [8], in assay [9], in [13], in assay [18] and in assay [14] was “inactive” in each case. The Potency entry in assay [15], in assay [16] and in [17] was “inactive” in each case.

For `CC(C)C(=O)C(C)C`, the Potency result in assay [1], in assay [2], in [3], in assay [4], in assay [5] and in assay [6] was “inactive” each time. Further, the Potency result in assay [7], in assay [8], in assay [9], in assay [10], in assay [11] and in assay [13] was “inactive” throughout. Moreover, the Potency result in assay [18], in assay [15], in assay [16], in assay [17] and in [20] was “inactive” throughout. In addition, the call in [19] was inactive.

For the compound `Clc1cccc(Cl)n1`, the Potency entry in [1], in assay [2], in assay [3], in assay [4], in assay [5] and in assay [6] was “inactive” throughout. Besides, the Potency result in assay [7], in [8], in assay [9], in assay [10], in [11] and in assay [13] was “inactive” in each case. In addition, the Potency result in assay [14], in assay [15], in assay [16] and in assay [17] was “inactive” each time.

For `CC1(C)[C@H](C(=O)OCc2cccc(Oc3ccccc3)c2)[C@@H]1C=C(Cl)Cl`, the Potency entry in assay [1], in [2], in assay [3], in assay [4], in [5] and in assay [6] was “inactive” in each case. The Potency result in assay [7], in [8], in assay [9], in assay [10], in assay [11] and in assay [13] was “inactive” each time. For the same compound, the Potency entry in [18], in assay [14], in assay [15], in [16] and in assay [17] was “inactive” each time.
